D1 PAM – Potentiators of Human D1 Dopamine Receptor: qHTS | HEK293 TREx D1 cells, calcium flux, dopamine EC20 potentiation | potentiation, % at 10 µM | D(1A) dopamine receptor (Homo sapiens), P21728 | AID 504651, 2011 | 0.036% of 360,000 active; in the data active = potentiation above about 30%
D1 antag – Antagonist of Human D 1 Dopamine Receptor: qHTS | D(1A) dopamine receptor (Homo sapiens), P21728 | HEK293 TREx D1 cells, calcium flux, dopamine EC80; active compounds read low | activity change, negative = inhibition, % at 10 µM | 3.2% of 360,000 active | AID 504652, 2011; in the data active = activity change below about -30%
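Using tetracycline-induced force-coupled D1 Hek293 cells and a calcium dye, signals were followed for 180 s after compound, then for 180 s after EC80 dopamine, to detect inhibitors.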
DRD3 agonist – qHTS of D3 Dopamine Receptor Agonist: qHTS. D(3) dopamine receptor (Homo sapiens), P35462. D3R DiscoveRx beta-arrestin cells, luminescence, 90 min. max activation, %. 0.58% of 410,000 active; in the data active = max activation above about 30%
Target sequence (P35462 whole entry, looked up): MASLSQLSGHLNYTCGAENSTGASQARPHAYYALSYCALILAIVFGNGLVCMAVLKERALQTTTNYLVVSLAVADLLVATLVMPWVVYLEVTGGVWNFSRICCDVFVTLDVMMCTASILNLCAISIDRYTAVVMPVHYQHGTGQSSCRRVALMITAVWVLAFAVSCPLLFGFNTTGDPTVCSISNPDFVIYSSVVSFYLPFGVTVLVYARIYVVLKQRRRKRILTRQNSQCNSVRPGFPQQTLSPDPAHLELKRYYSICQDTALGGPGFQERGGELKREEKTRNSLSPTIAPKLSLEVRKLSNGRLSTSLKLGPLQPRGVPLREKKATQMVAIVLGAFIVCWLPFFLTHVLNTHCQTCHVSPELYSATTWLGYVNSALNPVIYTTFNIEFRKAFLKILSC
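Cells at 1500/well, incubated overnight, then treated with pinned compounds (dopamine as control) for 90 min at 37 degrees C. DiscoveRx reagent added for 30 - 60 minutes at room temperature; luminescence read.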
D1 ag – Allosteric Agonists of the Human D1 Dopamine Receptor: qHTS; HEK293 T-REx D1 cells, calcium flux, agonist mode; D(1A) dopamine receptor (Homo sapiens), P21728; 1% of 360,000 active; activation, % at 2 µM; in the data active = activation above about 30%
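Tetracycline-induced HEK293 TREx D1 cells, force-coupled to calcium signalling, were dye-loaded with a no-wash calcium kit. Compound was pin-added after a 10 s baseline. Fluorescence was read kinetically at 1 cycle/s for 180 s, with calcium rises flagged as agonism.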
D3 antag – qHTS of D3 Dopamine Receptor Antagonist: qHTS | max response, negative = inhibition, % | D3R cells, DiscoveRx beta-arrestin luminescence, antagonist mode; active compounds read low | 2.5% of 360,000 active; in the data active = max response below about -50%; inconclusive = no clear call, values can overlap the other calls
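Cells plated overnight at 1500 cells/well, then exposed to library compounds with dopamine controls for 90 minutes at 37 degrees C. DiscoveRx reagent added for 30–60 minutes at room temperature; luminescence read, quantitative HTS format.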
ERG-DNA inh – qHTS for Small Molecule Inhibitors of the ERG Ets/DNA interaction | Transcriptional regulator ERG (Homo sapiens), P11308 | fluorescence polarization, His-ERG Ets domain / labelled DNA | Potency, µM (doses to about 76.9 µM), actives largely listed as inhibitors | 0.028% of 370,000 active | AID 624246, 2012; active = well fitted inhibition curve with a large enough effect in the polarisation, with a control signal flat; inconclusive = small, poorly fitted or top-dose-only effect, or effect the other way, or a change in a side signal; inactive = no such curve, though single readings can be large or run the other way; the % refers to the polarisation;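 note: polarization taken with two DNA probes labelled with fluorescein and Texas red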
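His-tagged ERG Ets domain (1 uM in the protein solution; 300mM KCl, 50mM Tris-HCl, 1mM EDTA, 1mM DTT, pH 7.5) received compound, then a probe mix of 5 nM fluorescein-DNA and 100nM Texas-615-DNA. Fluorescence polarization was read for both dyes.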
Large screens that a line does not name were inactive. In the library only some 6.1% were active in any assay of this set; here they are far more common.

CCOc1ccccc1NC(=O)CCCNC(=O)Cn1cnc2sc(C)c(C)c2c1=O	none
Cc1ccc(NC(=O)COC(=O)C2CCC2)cc1S(=O)(=O)N1CCCCC1	D1 antag -32
COC(=O)c1ccccc1Oc1ccc(NC(=O)c2ccco2)cc1	D1 antag -37
CCCc1ccc(-c2cc(C(=O)N3CCN(c4ccccn4)CC3)c3ccccc3n2)cc1	DRD3 agonist 44
CCOc1ccccc1NC(=O)C(C)N(c1ccccc1)S(C)(=O)=O (stereo unspecified)	DRD3 agonist 37 (no result: D3 antag)
O=C(OC1CCOC1=O)c1ccc(NS(=O)(=O)c2cccs2)cc1 (stereo unspecified)	none
CCN1/C(=C/C=C/c2oc3ccc4ccccc4c3[n+]2CC)Oc2ccc3ccccc3c21	D1 ag 92.5
CC(Sc1nnc(-c2ccccc2Br)o1)C(=O)N1CCOCC1 (stereo unspecified)	none
Cc1nn(-c2ccccc2)c(C)c1/C=N/NC(=O)c1cc(-c2ccc(Br)s2)[nH]n1	none
O=C(N/N=C/c1c[nH]c2ccccc12)c1cc(-c2ccc(-c3ccccc3)cc2)n[nH]1	DRD3 agonist 34.9
Cc1ccc(C(=O)CC(=O)c2ccc(C)cc2O)cc1	D3 antag -77.4
Cc1cc(OCCCCCN2CCCC2)ccc1Cl	none (no result: D1 antag)
COc1ccc(OC)c(NC(=O)c2ccc(Cl)cc2)c1	D1 antag -36
CCOc1ccc(CCNC(=O)CN2C(=O)COc3ccc(S(=O)(=O)N4CCOCC4)cc32)cc1	D1 antag -69
CCC(Sc1nc2ccncc2[nH]1)C(=O)Nc1ccc(C)c(Cl)c1 (stereo unspecified)	none
O=[N+]([O-])c1cc(Br)cc(C=Nc2ccc3c(c2)OCO3)c1O	D3 antag -78.3
COc1ccc(N(C(C)C(=O)NN=C2CCCC2)S(C)(=O)=O)cc1 (stereo unspecified)	none
O=C(c1cc2cc(Cl)ccc2[nH]1)N1CCc2ccccc2C1	D1 antag -57
Cc1ccc(S(=O)(=O)c2ccccc2)cc1S	none (no result: DRD3 agonist, D3 antag, ERG-DNA inh)
COc1ccc(CCN(C)C(=O)Cc2ccc(-c3ccccc3)cc2)cc1OC	D1 antag -31
CCc1nnc(NC(=O)CSc2nnc(CNC(=O)c3ccccc3F)n2C)s1	none
Cc1ccc(Cl)cc1N1CCN(C(=O)c2ccc(C)c(-n3c(C)nc4cccnc43)c2)CC1	D1 antag -32, D1 ag 69 (no result: D3 antag)
O=C(N/N=C/c1cccnc1)c1ccc2c(c1)OCO2	D1 antag -35
CN1CCN(c2nc3c(c(=O)[nH]c(=O)n3C)n2Cc2ccccc2F)CC1	none
Cc1cccc(C(=O)Nc2c(C(=O)N3CCN(c4ccc(F)cc4)CC3)oc3ccccc23)c1	none (no result: D3 antag)
CCOc1ccc(CCNC(=O)c2ccc(C)c(-n3cnc4cccnc43)c2)cc1	D1 antag -31 (no result: D3 antag)
O=C(CCCO)CCCCCCCCC[C@H]1N[C@H](CO)[C@@H](O)[C@@H]1O	D1 antag -45
CN1CCN(c2ccc(NC(=O)c3cccc(OCc4ccccc4)c3)cc2)CC1	D1 antag -63.7
COc1cc(-c2nn3c(Cc4ccccc4)nnc3s2)cc(OC)c1OC	DRD3 agonist 31
Cc1oc2cc(O)ccc2c(=O)c1-c1nncn1-c1ccccc1	ERG-DNA inh 35µM
CCNC(=S)Nc1cc(OC)c(NC(=O)c2ccco2)cc1OC	none
C[C@H](C(=O)O)c1cccc(C(=O)c2ccccc2)c1	D1 antag -54
Cc1c(C(=O)Nc2ccccc2Br)oc2ccc(S(=O)(=O)N3CCCCC3)cc12	none (no result: D3 antag)
CN(C)c1ccc(S(=O)(=O)N2CCCCC2)cc1NC(=O)CN1C(=O)NC2(CCCC2)C1=O	D1 antag -42
COc1ccc(NC(=O)c2cccc(N3C(=O)C4C5CCC(C5)C4C3=O)c2)cc1 (stereo unspecified)	D1 antag -80
O=C(CC1CCCC1)Nc1cccc(Br)c1	D1 antag -37.7
COc1nc(C)ccc1-c1noc(-c2cccs2)n1	D1 antag -35
COc1ccc(-n2c(SCC(=O)Nc3ccc(C)cc3)nc(O)c(Cc3ccccc3)c2=O)cc1	D1 antag -51
CCOc1ccc(-c2c(C(=O)N/N=C/c3cccs3)nnn2-c2nonc2N)cc1	none
Cc1cc(C)c(C(=O)NC2CC(C)(C)Cc3c2cnn3-c2cccc(F)c2)[nH]1 (stereo unspecified)	none
CC(C)=CCN1CCN(Cc2ccc(C#CC(C)(C)O)s2)CC1CCO (stereo unspecified)	D1 antag -37
CCOc1ccc2nc(N/C(N)=N/S(=O)(=O)c3ccc(C)cc3)nc(C)c2c1	none (no result: D1 PAM, D1 antag, D1 ag, ERG-DNA inh)
FC(F)Oc1cccc(NC(=S)N2CCN(c3ccccn3)CC2)c1	D1 antag -71.3
CCCCn1c(SCC(=O)NCc2ccc(OC)c(C(=O)O)c2)nc2cc(S(N)(=O)=O)ccc21	none
COc1cccc(NC(=O)c2oc3ccccc3c2NC(=O)C2CC2)c1	none
COC(=O)c1ccc(=O)n(Cc2ccco2)c1	none
Cn1c(CCNC(=O)c2ccc(Cl)c(Cl)c2)nnc1SCc1ccc(Cl)c(Cl)c1	D3 antag -53
CC(C)(C)C(=O)Nc1ccc(N2CCN(C(=O)c3cccs3)CC2)cc1	none (no result: D1 PAM, D1 antag, D1 ag, ERG-DNA inh)
Cc1ccc(C)c(N2C(=O)N(Cc3cccc(C(F)(F)F)c3)c3ccccc3S2(=O)=O)c1	none (no result: D3 antag)
CSc1ccc(/C=N/NC(=O)CN2CCN(Cc3ccccc3)CC2)cc1	none
CCN(CC)CCCNC(=O)Cn1cnc2ccc(S(=O)(=O)N3CCC(C)CC3)cc2c1=O	D1 antag -39
O=C(O)c1ccc2cc[nH]c2c1	none
COc1ccc(C2CC(O)(c3ccccc3)Oc3cc(OC)c(OC)c(OC)c32)cc1 (stereo unspecified)	D1 antag -36
CN(CC(=O)Nc1ccc(Cl)c(C(F)(F)F)c1)C(=O)Cc1n[nH]c(=O)c2ccccc12	none
Cn1c(=O)c2c(nc(CN3CCN(C(=O)c4ccco4)CC3)n2CCCc2ccccc2)n(C)c1=O	none
CC1CN(c2ncnc3c2c(-c2ccccc2)cn3-c2ccc(F)cc2)CC(C)O1 (stereo unspecified)	D3 antag -92
COc1cc(S(=O)(=O)N2CCCCC2)ccc1NC(=O)c1ccncc1	none
